# Test results: PubChem BioAssay AID2401 (Southern Research Specialized Biocontainment Screening …, 2010)
# In all, about 2,200 compounds went through this assay and about 530 (24%) were called active.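 How the source made its calls: active means inhibition above a set limit at one or more concentrations of the dose series; inactive means inhibition under that limit at every dose.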 Only a sample is shown. Potency and affinity values are given separately.
# Test: S. Typhimurium nonspecific reporter signal inhibition – Salmonella Typhimurium, GFP fluorescence, counter-screen for PhoP regulon inhibitor project, dose response (AID 2401);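 further: S. typhimurium with Mg-insensitive nmpC-GFP reporter grown at 10 µM Mg2+; drop in reporter fluorescence reflects general culture growth inhibition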
# Conditions: 4 h; series mostly up to 150 µM; inhibition: at the top concentration
row,SMILES,inhibition
1,Cc1cc(C)c2nc(NNC(=O)c3ccc(S(=O)(=O)N4CCCCC4)cc3)sc2c1,21.1% (inactive)
2,O=S(=O)(Cc1ccccc1Cl)N1CCN(Cc2ccc3c(c2)OCO3)CC1,-19.7% (inactive)
3,Brc1cccc(CNCc2cccs2)c1,38.1% (inactive)
4,COc1ccc(CCNC(=S)Nc2cccc3ccccc23)cc1,-16.6% (inactive)
5,COc1cc(CNCc2cccs2)cc(Br)c1OC,2.17% (inactive)
6,COc1ccccc1CNc1nc2nc(C)c(C)c(=O)n2[nH]1,-8.36% (inactive)
7,Cc1cccc(Nc2ncccc2C(=O)NCc2cccs2)c1C,-18.4% (inactive)
8,Cn1c(=O)c(=O)n(C)c2cc(S(=O)(=O)Nc3ccc4c(c3)OCCO4)ccc21,-14.2% (inactive)
9,COc1ccc(/C=N/NC(=O)CC(=O)NCc2cccnc2)cc1,-30.6% (inactive)
10,CC(=O)Nc1ccc(C(=O)N2CCN(C(=O)c3ccco3)CC2)cc1,-16.6% (inactive)
11,COc1ccc(S(=O)(=O)Nc2ccc(F)c(F)c2)cc1Cl,-16.4% (inactive)
12,OC(COc1ccc2c(c1)CCC2)Cn1cnc2ccccc21 (stereo not given),-22.3% (inactive)
13,O=C(Nc1cccc(Cl)c1)Nc1ccc2c(c1)OCO2,22.9% (inactive)
14,O=S1(=O)CC(O)C(Nc2ccccc2Cl)C1 (stereo not given),-5.93% (inactive)
15,NC(=O)c1ccccc1N=Cc1ccccn1,-16.6% (inactive)
16,CCCc1cc(=O)oc2cc(OCC(=O)N3CCc4ccccc43)ccc12,-31.7% (inactive)
17,CN1CCCC(OC(=O)c2ccc(Cl)cc2)C1 (stereo not given),4.83% (inactive)
18,O=C(/C=C\c1ccco1)Nc1nc(-c2ccccc2)cs1,8.94% (inactive)
19,Cc1cc(C)c2c(c1)NC(=O)C2(O)CC(=O)c1cccs1 (stereo not given),-27.9% (inactive)
20,O=C(c1ccc(-c2ccccc2)cc1)c1ccccc1C(=O)N1CCOCC1,-35.4% (inactive)
21,N#Cc1c(NC(=O)c2cnccn2)sc2c1CCCC2,-36.9% (inactive)
22,COc1ccc(/C=C/C(=O)NC(=S)NNC(=O)c2cnccn2)cc1,28.6% (inactive)
23,CC(=O)C1=C(C)NC(SCSc2ccccc2)=C(C#N)C1c1cccnc1 (stereo not given),-11% (inactive)

row,SMILES,inhibition
1,CC(=O)NC1C(c2nc3ccccc3s2)=C(c2ccccc2)C(=O)N1c1ccc(C)cc1 (stereo not given),-5.01% (inactive)
2,COc1cccc(-c2nc(-c3ccc(Br)o3)no2)c1,-20.9% (inactive)
3,CCc1ccc(OCC(=O)Nc2ccc(-c3cc4ccccc4oc3=O)c(OC)c2)cc1,-8.74% (inactive)
4,Oc1ccc(/C=N/NC2=NCCCCC2)c(O)c1,-12.8% (inactive)
5,Oc1ccc(/C=N/n2cnn(Cc3ccccc3Cl)c2=S)c(O)c1,-8% (inactive)
6,CC(=O)Nc1cc(N=Cc2ccc(O)cc2O)c(Cl)cc1Cl,24.2% (inactive)
7,O=C(O)CCS(=O)(=O)c1ccc(-c2ccccc2)cc1,-15.4% (inactive)
8,O=C(c1ccco1)c1cn(CC(=O)N2CCCc3ccccc32)c2ccccc12,17.9% (inactive)
9,Cc1ccc([N+](=O)[O-])cc1NC(=O)CN(C(=O)c1ccc(Cl)cc1)C1CCCCC1,8.04% (inactive)
10,O=C(/C=C/c1ccccc1)N/C(=C/c1ccccc1)C(=O)N1CCOCC1,-19.8% (inactive)
11,COc1cc(OC)cc(C(=O)N[C@H](C(=O)OCC(=O)Nc2ccc(C(N)=O)cc2)C(C)C)c1,0.38% (inactive)
12,O=C(N/N=C/c1ccc(O)cc1O)C(=O)N/N=C/c1ccc(O)cc1O,-9.16% (inactive)
13,CC1C(=O)NN=C1C(=O)N/N=C\c1ccc(O)cc1O (stereo not given),-83.9% (inactive)
14,O=C(NCCN1CCOCC1)c1ccc2ccccc2c1,-11.9% (inactive)
15,CC(CN1CCOCC1)C(=O)c1ccccc1 (stereo not given),7.3% (inactive)
16,Cc1ccc(-c2n[nH]c(=S)n2/N=C/c2cc3c(cc2[N+](=O)[O-])OCO3)cc1,-22.4% (inactive)
17,O=Cc1cccn1Cc1ccccc1[N+](=O)[O-],16.3% (inactive)
18,CCCn1c(/N=C/c2ccc3c(c2)OCO3)nc2ccccc21,20.5% (inactive)
19,C(=N\N1CCN(Cc2ccccc2)CC1)/c1cccnc1,-23.4% (inactive)
20,COC(=O)c1sccc1N/N=C(\C)c1ccc(F)c(Cl)c1,-14.8% (inactive)
21,Cc1cccc2nc(CSc3nc4ccccc4o3)cn12,-19.8% (inactive)
22,Nc1nc(Nc2ccc(Cl)cc2)n[nH]1,-26.3% (inactive)
23,Cn1c(SCC(=O)NC(=O)c2cccc([N+](=O)[O-])c2)nnc1-c1ccc(F)cc1,-35.7% (inactive)

row,SMILES,inhibition
1,Cc1cc(C)c(NC(=S)NC(=O)c2ccc(-c3ccccc3)cc2)c(C)c1,-10.1% (inactive)
2,O=C(NNc1c2ccccc2nc2ccccc12)c1ccccc1O,17.7% (inactive)
3,O=C(CSc1nnc(-c2cccnc2)o1)OC1CCCCC1,-22.3% (inactive)
4,CCC(C)C(NC(=O)OCc1ccccc1)C(=O)OCN1C(=O)c2ccccc2C1=O (stereo not given),19.2% (inactive)
5,Cc1cc(C2=NNC(=NC3CC3)SC2)c(C)n1-c1ccccc1,11.5% (inactive)
6,CCn1c(CNC(=O)COc2ccc(C(C)C)cc2)nnc1SCC(=O)Nc1ccccc1,-16.7% (inactive)
7,Clc1ccc(CNc2ccc(CNc3ncn[nH]3)cc2)cc1,-8.26% (inactive)
8,Cc1cc(C(=O)N2CCN(C/C=C/c3ccccc3)CC2)no1,-11.5% (inactive)
9,N#CC1(C#N)COC23CCCCC2C1(C#N)C(=N)O3 (stereo not given),16.8% (inactive)
10,CCCc1nn(C)c2c1C(c1cccnc1)C(C#N)=C(N)O2 (stereo not given),-14.1% (inactive)
11,CCSc1nnc(NC(=O)Cc2cccc(OC)c2)s1,-15.3% (inactive)
12,O=C(COC(=O)c1n[nH]c2ccccc12)NC(=O)NC12CC3CC(CC(C3)C1)C2,24.8% (inactive)
13,C#CCOc1c(Cl)cc(/C=N/O)cc1OC,-31.2% (inactive)
14,Cc1ccc(N(CC(=O)N/N=C/c2ccco2)S(=O)(=O)c2ccccc2)cc1,-13.4% (inactive)
15,O=C(Nc1cccnc1)c1cc(F)cc(F)c1,-20% (inactive)
16,Cc1[nH]c2ccccc2c1C1=NNC(=Nc2ccc(F)cc2)SC1,21.3% (inactive)
17,O=C(CCC(=O)c1cccs1)OCC(=O)N1CCN(S(=O)(=O)c2ccccc2)CC1,-3.05% (inactive)
18,CCOC(=O)CCC(NC(=O)c1ccc(NCN2C(=O)CCC2=O)cc1)C(=O)OCC (stereo not given),-16.3% (inactive)
19,Cc1ccc(S(=O)(=O)NCc2ccc(C(=O)N3CCN(c4ccccn4)CC3)cc2)cc1,-3.97% (inactive)
20,COCCNCCOc1ccccc1-c1ccccc1,-20.5% (inactive)
21,O=C(NCc1ccco1)c1cccc(Nc2nc3ccc(Br)cc3[nH]2)c1,16.6% (inactive)
22,Cc1ccc(C)c(-c2nc3ccc(N)cc3[nH]2)c1,8.01% (inactive)
23,Nc1cc(N)cc(-c2nc3ccccc3[nH]2)c1,-11.4% (inactive)

row,SMILES,inhibition
1,O=C(OCC1O[C@@H](OC(=O)c2cc(O)c(O)c(O)c2)[C@@H](OC(=O)c2cc(O)c(O)c(O)c2)[C@@H](OC(=O)c2cc(O)c(O)c(O)c2)[C@@H]1OC(=O)c1cc(O)c(O)c(O)c1)c1cc(O)c(O)c(O)c1 (stereo not given in full),26.4% (inactive)
2,Cc1nn(C)c(C)c1S(=O)(=O)N1CCC(C(=O)NC2CCCCC2)CC1,-28.4% (inactive)
3,Oc1[nH]c(=S)sc1/C=C1\C(c2ccccc2)=Nc2ccccc21,33.3% (inactive)
4,C#CCn1c(=NC(=O)c2cc(Cl)sc2Cl)sc2cc(S(N)(=O)=O)ccc21,-40% (inactive)
5,O=C(O)C1(P(=O)(c2ccccc2)c2ccccc2)CCC1,-25.4% (inactive)
6,Cc1cc(C)c2c(=O)[nH]c(SCC(=O)Nc3ccc(N(C)C)cc3)nc2n1,35.6% (inactive)
7,CC(C)c1ccc(O)c(NC(=O)c2cncc(Br)c2)c1,-9.36% (inactive)
8,Cc1cc2nn(-c3ccccc3)nc2cc1NC(=O)c1cccs1,-31.8% (inactive)
9,Cc1ccc(/C=C2\SC(=S)N(Cc3ccccc3)C2=O)o1,-4.72% (inactive)
10,O=C(Nc1ccsc1C(=O)NC1CCCCC1)c1ccccc1,-7.17% (inactive)
11,CCOC(=O)c1c(NC(=O)COc2ncnc3ccccc23)sc(C)c1CC,-17.2% (inactive)
12,CCOC(=O)CCCc1c[nH]c2ccccc12,-19.1% (inactive)
13,O=C(c1ccccc1)c1coc2ccc(O)c(Cl)c12,-8.89% (inactive)
14,CCCCN(C)C(=O)c1cn(C)c2ccc(S(=O)(=O)N(C)C)cc2c1=O,-20.2% (inactive)
15,Cc1nc(CC(=O)c2ccc(O)cc2O)cs1,-15.4% (inactive)
16,COC(=O)c1sccc1NC(=O)c1cccnc1,-1.61% (inactive)
17,O=C(CSc1ccc(Cl)cc1)Nc1ccccc1N1CCN(C(=O)c2ccc(Cl)cc2)CC1,18.5% (inactive)
18,COc1ccc(-c2csc(Nc3cccnc3)n2)cc1,-14.9% (inactive)
19,CC(=O)NC12CC3CC(C1)CC(C(=O)OCC(=O)c1ccc4c(c1)OCCO4)(C3)C2,-11.1% (inactive)
20,COc1ccc(CC(=O)n2nc(-c3ccccc3)nc2NCc2ccco2)cc1,-29.6% (inactive)
21,CC(C)(C)c1ccc(C2CC2C(=O)N/N=C\c2cc3ccccc3nc2Cl)cc1 (stereo not given),-20.2% (inactive)
22,CCCn1c(N)nc2ccccc21,11.4% (inactive)
23,CSc1nc2ccccc2n1Cc1cccc(F)c1,-20.3% (inactive)

row,SMILES,inhibition
1,CCCCn1c(N)nc2ccccc21,18.9% (inactive)
2,COc1ccc2c(c1)nc(N)n2Cc1ccccc1,9.4% (inactive)
3,CCOC(=O)c1[nH]c2ccccc2c1NC(=O)NC1CCCCC1,-19.6% (inactive)
4,O=C(OCC#CCSc1nnc(-c2cccc3ccccc23)o1)c1ccco1,-14.9% (inactive)
5,Cc1ccc2nc(C(F)OC(F)(F)F)[nH]c2c1 (stereo not given),-31.3% (inactive)
6,O=C(CC1SC(=NCc2ccccc2)NC1=O)Nc1ccccc1 (stereo not given),-28.2% (inactive)
7,COc1ccc2ccccc2c1/C=N/NC(=O)c1sc(N)c(C#N)c1C,3.17% (inactive)
8,COc1ccc(OCCn2cc(/C=N/NC(=O)c3ccncc3)c3ccccc32)cc1,-12% (inactive)
9,COc1ccc(NC(=O)c2ccc(OC)cc2)cc1,3.62% (inactive)
10,CC(=O)n1cc(/C=N/NC(=O)c2sc(C)nc2C)c2ccccc21,-7.12% (inactive)
11,CC(=O)c1c(C)nc(-c2ccc(Cl)cc2)nc1N=CN(C)C,0.07% (inactive)
12,O=C1CN(C(=O)COC(=O)CCC(=O)c2ccc3c(c2)OCCO3)c2ccccc2N1,-0.13% (inactive)
13,Cc1cccc(-n2c(N)cc(=O)[nH]c2=S)c1C,25.7% (inactive)
14,OCCN(CCO)CC(O)Cn1c2ccccc2c2ccccc21 (stereo not given),-5.12% (inactive)
15,Oc1cccc2ccc[n+](CC(O)Cn3c4ccccc4c4ccccc43)c12 (stereo not given),-8.84% (inactive)
16,Cc1cc(C)c(C#N)c(SCc2cn3ccccc3n2)n1,1.99% (inactive)
17,CCCCNC(=O)Oc1cccc(N2CCCC2=O)c1,31.2% (inactive)
18,COc1ccc(Cl)cc1C(=O)CSc1nc(N)cc(N)n1,-10.7% (inactive)
19,COc1ccccc1N1CCN(C/C(O)=C(\C#N)c2nc(-c3ccccc3)cs2)CC1,34% (inactive)
20,Cc1nc(-c2ccccc2)cc(=O)[nH]1,-19.9% (inactive)
21,Cn1c(NCc2ccccc2O)nc2ccccc21,-7.98% (inactive)
22,CC(CCc1ccccc1)NC(=O)c1ccccc1 (stereo not given),-8.81% (inactive)
23,COCC(=O)N=Nc1c(O)[nH]c2ccccc12,-11.6% (inactive)
